High-throughput results (PubChem BioAssay)
MbtI inh: MbtI salicylate synthase inhibition | inhibition, % (no concentration beside the values) | 100,000 tested, 0.89% active | AID 493033 | purified MbtI enzyme, fluorescence intensity read-out | P9WFX0; in the data active = inhibition mostly above about 56%, no sharp cut-off; inactive = mostly below about 77%
Mtb MenB inh: Mtb MenB enzyme inhibition. 100,000 tested, 0.43% active. AID 540299. P9WNP5. inhibition, % (no concentration beside the values). MenB enzyme assay, absorbance read-out; in the data active = inhibition above about 21%, passing the limit was not always enough
PV pol inh: inhibitors of poliovirus RNA polymerase binding and polymerization; P03300; poliovirus polymerase elongation, fluorescence polarization; active compounds read low; % elongation, % (compound at 16.7 µg/mL); 150,000 tested, 0.66% active; AID 588519; in the data active = % elongation below about 90%
Target sequence (P03300 1749-2209 limits assumed): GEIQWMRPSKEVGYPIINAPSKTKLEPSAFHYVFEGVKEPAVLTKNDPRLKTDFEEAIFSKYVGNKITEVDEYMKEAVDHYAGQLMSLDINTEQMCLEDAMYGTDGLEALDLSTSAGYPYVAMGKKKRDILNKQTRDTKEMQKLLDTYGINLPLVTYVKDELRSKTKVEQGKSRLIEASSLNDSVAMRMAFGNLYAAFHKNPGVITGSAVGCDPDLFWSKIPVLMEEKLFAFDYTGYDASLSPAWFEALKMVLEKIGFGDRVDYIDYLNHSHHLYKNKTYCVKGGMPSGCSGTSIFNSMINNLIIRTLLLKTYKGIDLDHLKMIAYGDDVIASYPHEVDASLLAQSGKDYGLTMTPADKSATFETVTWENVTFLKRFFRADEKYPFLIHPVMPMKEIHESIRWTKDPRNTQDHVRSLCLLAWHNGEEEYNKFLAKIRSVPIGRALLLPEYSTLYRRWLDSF
AID504770: growth inhibitors of E. coli YBA685 in a screen for V. cholerae RctB (chromosome II replication) inhibitors. E. coli YBA685 rctB-dependent plasmid, OD600 growth, 3 h; active compounds read low. z-score (concentration not given with the values). 130,000 tested, 0.27% active. AID 504770; in the data active = z-score below about -2, passing the limit was not always enough
Large screens that a line does not name were inactive; ! = not confirmed by another sample. Rows were chosen to be rich in hits. Some 1.4% of all compounds tested hit in one or more screens of this group.

Cc1noc(C)c1COc1cccc(C(=O)N2CCc3ccccc32)c1	AID504770 -2.45
CCNc1nc(C)nc2sc(CC)cc12	Mtb MenB inh 31.7 (no result: MbtI inh)
CNc1c(C(=O)c2ccc(F)cc2)sc(N)c1C#N	none
Cc1cccc(NC(=O)c2c(NC(=O)c3ccccc3)sc3c2CCCC3)c1	PV pol inh 75.0 (no result: MbtI inh, Mtb MenB inh, AID504770)
CCn1c(-c2ccc3c(c2)OCCO3)cnc1SCC(=O)Nc1ccccc1C(=O)NC1CC1	none
CCn1c(C(C)Oc2ccc(Cl)cc2)n[nH]c1=S (configuration not stated)	MbtI inh 88.8
Cc1nc2sccn2c1-c1nc(-c2ccc(Br)o2)c(C(=O)c2ccc3c(c2)OCCO3)s1	MbtI inh 98.0
Cc1ccc(S(=O)(=O)N[C@@H](Cc2ccccc2)C(=O)CCl)cc1	MbtI inh 64 (no result: AID504770)
CCCNC(=O)c1cccc(Oc2ccccc2)c1	none
COc1ccc(CSc2cccc3cccnc23)cc1	none (no result: Mtb MenB inh)
Cc1ccc2cnn(CCCC(=O)NCc3ccccc3)c2c1	none
O=S(=O)(c1cccs1)N1CCCN(S(=O)(=O)c2cccs2)CC1	Mtb MenB inh 26
O=c1[nH]c(=S)n(CCc2ccccc2)c2c1CN(CCc1ccccc1)CN2	none
CCN1C(=O)/C(=C(/C#N)C(=O)C(C)(C)C)c2ccccc21	none
CCN(CCO)C1CC(=O)N(c2ccccc2C)C1=O (configuration not stated)	MbtI inh 100
COc1ccccc1Nc1nn(CN2CCCCC2C)c(=S)s1 (configuration not stated)	MbtI inh 100
CCOC(=O)c1c(C)oc2nc(COC(=O)c3cc(-c4ccc(Cl)cc4)nc4ccccc34)nc(N)c12	AID504770 -4.65
COc1cccc(N2C(=O)CC(Sc3nnc(C)s3)C2=O)c1 (configuration not stated)	MbtI inh 100
O=C(NCc1ccco1)C(=S)N1CCOCC1	MbtI inh 76
N#Cc1c(SCCN2CCCCC2)sc2c(O)cc(=O)[nH]c12	none
COc1ccccc1C(=O)CN1CCCCC1C (configuration not stated)	none
CCn1c(/C=C/Nc2ccccc2)[n+](CC)c2ccc(S(=O)(=O)C(F)(F)F)cc21	none (no result: Mtb MenB inh)
Cc1ccc(/C=C2/C(=O)NC(=O)N(C3CCCCC3)C2=O)cc1	none
COc1ccc2nc(Cl)c(CNC3CCCC3)cc2c1	none
Cc1cccc(NC(=O)c2c(NC(=O)c3ccccc3)sc3c2CCC3)c1	none (no result: MbtI inh, Mtb MenB inh, AID504770)
CCN(CC)CCNC(=O)c1ccc2c(=O)n3nc(Nc4ccccc4OC)sc3nc2c1	PV pol inh 65.0 (no result: MbtI inh, Mtb MenB inh, AID504770)
COCCCn1c(=O)c2ccccc2n(CC(N)=O)c1=O	Mtb MenB inh 28
O=C1Cc2ccccc2C(=O)N1Cc1ccc2c(c1)OCO2	PV pol inh 75 (no result: Mtb MenB inh)
Cc1ccc(C(=O)CC(NCCN2CCOCC2)C(=O)O)cc1 (configuration not stated)	Mtb MenB inh 33 (no result: MbtI inh)
Cc1ccc(C(=O)c2sc(Nc3ccc(F)cc3)c(C#N)c2N)cc1	PV pol inh 77 (no result: MbtI inh, Mtb MenB inh, AID504770)
O=C(O)CSC1=NCCCN1	none
CC(C)N(C(=O)NC(=O)Nc1ccc(C=C(C#N)C#N)cc1)S(C)(=O)=O	PV pol inh 88.0
C=CCNC(=S)C(=O)Nc1ccccc1	PV pol inh 81.0 (no result: MbtI inh)
C=CCn1c(C)cc(C(=O)CSc2nnc3ccccn23)c1C	none (no result: Mtb MenB inh)
CCCCS(=O)(=O)Nc1nccs1	none
Cc1sc(NC(=O)Cn2c(=O)cnc3ccccc32)c(C#N)c1C	none
O=C1CC(c2nnc(Cc3cccc(Cl)c3)o2)CN1c1ccccc1 (configuration not stated)	none (no result: MbtI inh, Mtb MenB inh, AID504770)
CCCCS(=O)(=O)Nc1ccc(C)cn1	PV pol inh 83
Cn1c(O)c(C=Nc2ccc(Br)cc2)c2ccccc21	none
O=C1CNC(=O)c2c(nc3n2CCC3)N1	Mtb MenB inh 34
CCN1CCN(C(=S)c2ccc(OCC(N)=O)c(OC)c2)CC1	none
CC(C)NS(=O)(=O)c1ccc(N=Cc2c(O)n(C)c(=O)n(C)c2=O)cc1	AID504770 -3.7
Oc1c(C(c2ccc(F)cc2)N2CCCC2)ccc2cccnc12 (configuration not stated)	none (no result: MbtI inh, Mtb MenB inh, PV pol inh)
CC(C)Oc1ccccc1CN	Mtb MenB inh 32.2
C=CCn1cnc2c1c(=O)[nH]c(=O)n2C	none
CCc1cc(C(=O)O)n(C)n1	Mtb MenB inh 29.3
COc1cc(NC(C)CCCN)c2ncccc2c1 (configuration not stated)	PV pol inh 58!
Cc1cc(C)c(NC(=O)c2oc3c(c2C)-c2[nH]ncc2CC3)c(C)c1	none (no result: MbtI inh, Mtb MenB inh, AID504770)
C=CCNC(=S)Nc1ccccc1	none
CC(C)OC(=O)Cn1c(C2CC2)nc2ccccc2c1=O	Mtb MenB inh 31
CNC(=O)c1cc2sc(Cl)cc2n1C	none
CSc1cccc(NC(=O)CSc2nncn3c2cc2occc23)c1	none
CC1COc2c(N3CCN(C)CC3)c(F)cc3c(=O)c(C(=O)OCc4ccccn4)cn1c23 (configuration not stated)	AID504770 -4.55
CC(=O)N(c1ccc(Cl)cc1)C1C=CS(=O)(=O)C1 (configuration not stated)	AID504770 -2.5 (no result: MbtI inh, Mtb MenB inh, PV pol inh)
C=CCn1c(=S)[nH]c2ccccc2c1=O	Mtb MenB inh 31!
CO/N=C1\CN(c2nc3c(cc2F)c(=O)c(C(=O)O)cn3C2CC2)CC1CN (configuration not stated)	AID504770 -3.6 (no result: MbtI inh)
O=C(Cn1c(=O)c2cccn2c2ccccc21)NCCCN1CCCC1	none
CCn1cnc2c(=O)[nH][nH]c(=O)c21	none (no result: MbtI inh)
Cn1c(SCC(=O)NN)nc2ccccc21	none
CCCN(Cc1nnc(-c2ccco2)o1)C(=O)c1cccnc1SCc1c(C)noc1C	PV pol inh 89
Cc1c(-c2ccccc2)nc2ccccc2c1C(=O)O	Mtb MenB inh 33.9
Nc1nc(N)c2[nH]c(-c3ccccc3)nc2n1	PV pol inh 68.0
Cc1ccc(S(=O)(=O)N(CC(=O)O)C2CCCCCC2)cc1	none
N#CC1=C(SCC(=O)N(c2ccccc2)c2ccccc2)NC(=O)CC1c1ccco1 (configuration not stated)	none (no result: MbtI inh, Mtb MenB inh, PV pol inh)
c1csc(-c2nnc3n2-c2ccccc2SC3)c1	none
CCN(CC)Cn1c(=S)oc2ccc(Cl)cc21	MbtI inh 64
CCOC(=O)c1cc2c(ccn2C)n1CC(=O)NC(c1ccccc1)c1ccccc1	none
CC(C)C(=O)Nc1ccc2nc(SCC(=O)N3CCc4ccccc43)sc2c1	PV pol inh 83 (no result: MbtI inh, Mtb MenB inh, AID504770)
CC(C)(C)c1cc(O)c(O)c(Br)c1	MbtI inh 101
CSc1ncc(/C=C2/C(=O)NC(=O)N(C3CCCCC3)C2=O)cn1	MbtI inh 71
COc1ccc(Cn2c(=O)c3ccccc3n3c(-c4ccccc4O)nnc23)cc1	none
O=c1c2ccccc2nnn1CSC(=S)N1CCCC1	none
CCOC(=O)c1oc2ccccc2c1COC(=O)c1cccs1	none
COc1ccc(CCNC(=O)Cn2cnc3c(cnn3-c3ccccc3)c2=O)cc1OC	AID504770 -3.6 (no result: MbtI inh, Mtb MenB inh, PV pol inh)
CCCNC(=O)c1ccc(NC(C)=O)cc1	none (no result: MbtI inh)
Cc1cc(C)c(C(=O)O)c(=S)[nH]1	MbtI inh 89, AID504770 -2.5
C=CCn1c(C(C)Oc2ccc(Cl)cc2Cl)n[nH]c1=S (configuration not stated)	none
NC(=O)CN(C1CCCCC1)S(=O)(=O)c1ccc(Br)cc1	Mtb MenB inh 41.0
O=c1oc2c3c(ccc2c2ccccc12)OCN(Cc1ccc(Cl)cc1)C3	PV pol inh 88 (no result: MbtI inh, Mtb MenB inh, AID504770)
CCOc1cccc(/C=N/n2c(-c3ccc(Cl)cc3)n[nH]c2=S)c1O	MbtI inh 78.8, PV pol inh 85.0
